High-throughput results: PubChem BioAssay, National Center for Advancing Translational Sciences (NCATS)
JMJD2A Tudor: blocks the human JMJD2A Tudor domain; O75164; AlphaScreen JMJD2A-Tudor / H3K4me3 peptide binding; Potency, µM (highest dose often 114 µM), inactives show at the highest dose activity change, negative = inhibition, usual class: inhibitors; actives 4.4% (n = 390,000); AID 504339; further: on the % scale 0 is the no-effect control and ±100 the full control effect; nearly all actives have a fitted effect of over 50% in size
Target sequence (O75164 whole entry, looked up, the tested form may be a part): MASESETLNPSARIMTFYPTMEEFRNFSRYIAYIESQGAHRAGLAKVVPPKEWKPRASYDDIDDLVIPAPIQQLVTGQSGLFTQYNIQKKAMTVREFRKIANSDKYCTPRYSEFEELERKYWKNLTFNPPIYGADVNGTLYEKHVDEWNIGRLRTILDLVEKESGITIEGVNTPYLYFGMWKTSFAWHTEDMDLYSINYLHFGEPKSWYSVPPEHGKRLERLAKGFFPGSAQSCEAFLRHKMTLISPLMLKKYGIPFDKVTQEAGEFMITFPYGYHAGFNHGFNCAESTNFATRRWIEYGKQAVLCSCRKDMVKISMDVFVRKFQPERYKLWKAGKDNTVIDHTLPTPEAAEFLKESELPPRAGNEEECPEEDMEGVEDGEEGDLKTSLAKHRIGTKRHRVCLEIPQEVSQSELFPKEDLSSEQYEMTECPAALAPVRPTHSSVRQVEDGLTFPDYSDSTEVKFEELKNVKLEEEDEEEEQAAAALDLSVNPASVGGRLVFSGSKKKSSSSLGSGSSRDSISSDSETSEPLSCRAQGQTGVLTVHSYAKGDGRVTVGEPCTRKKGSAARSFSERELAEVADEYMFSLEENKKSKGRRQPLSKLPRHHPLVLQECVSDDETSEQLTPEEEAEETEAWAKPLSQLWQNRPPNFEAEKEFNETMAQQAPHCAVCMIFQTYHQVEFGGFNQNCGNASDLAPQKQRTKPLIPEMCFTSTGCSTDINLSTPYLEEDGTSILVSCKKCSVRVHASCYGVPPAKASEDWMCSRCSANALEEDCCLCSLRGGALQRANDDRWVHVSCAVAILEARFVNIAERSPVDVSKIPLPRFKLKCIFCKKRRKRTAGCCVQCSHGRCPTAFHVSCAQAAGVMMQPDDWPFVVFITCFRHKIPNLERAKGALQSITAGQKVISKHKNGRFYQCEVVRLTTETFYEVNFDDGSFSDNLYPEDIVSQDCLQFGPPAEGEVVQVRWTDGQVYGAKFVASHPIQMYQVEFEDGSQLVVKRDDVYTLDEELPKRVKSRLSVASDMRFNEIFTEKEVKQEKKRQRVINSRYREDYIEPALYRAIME
BAZ2B inh: blocks human BAZ2B | Q9UIF8 | AlphaScreen BAZ2B-H3K14Ac peptide displacement | Potency, µM (series often up to 114 µM), without a hit: top-dose activity change, negative = inhibition, most hits filed as inhibitors | actives 4.4% (n = 360,000); further: on the % scale 0 is the no-effect control and ±100 the full control effect; nearly all actives have a fitted effect of over 60% in size
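Inhibition is scored as reduced AlphaScreen emission. The BAZ2B/b-H3(5-23)K14Ac complex (50 nM each) in PBS pH 7.4, 0.01% Tween-20 meets compound (up to 110 uM) for 30 min at RT before bead addition.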
G9a inh: inhibitors of human histone lysine methyltransferase G9a; Q96KQ7; G9a H3K9 monomethylation, AlphaScreen, 2 h; actives 8.8% (n = 350,000); Potency, µM (highest dose often 102 µM), for inactives: at the top dose activity, negative = inhibition, hits mostly inhibitors; AID 504332; further: on the % scale 0 is the no-effect control and ±100 the full control effect; nearly all actives have a fitted effect of over 75% in size
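Using a bead-based AlphaScreen, monomethylated H3K9 product from 2 h room-temperature reactions (G9a 20 nM, peptide 500 nM, SAM 20 uM) was detected with 0.5 ug/mL rabbit anti-H3K9me1 antibody.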
PLK1 PBD block: PLK1 (human) polo-box domain binding inhibition | actives 2.8% (n = 360,000) | P53350 | Plk1 PBD binding of FITC phosphopeptide, fluorescence polarization | AID 720504 | Potency, µM, for inactives: max response, negative = inhibition, hits mostly inhibitors; further: series mostly up to about 57 µM; on the % scale 0 is the no-effect control and ±100 the full control effect; nearly all actives have a fitted effect of over 65% in size
HP1b binding inh: HP1-beta chromodomain-methylated histone interaction inhibition; P83916; AlphaScreen HP1-beta / biotin-H3K9me3 peptide binding; Potency, µM (highest dose often 114 µM), for the others: at the top dose activity change, negative = inhibition, hits mostly inhibitors; actives 0.56% (n = 390,000); AID 540317; further: nearly all actives have a fitted effect of over 70% in size
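Compound inhibition of the preformed complex between 50 nM HP1-beta and 50 nM biotinylated H3K9me3 peptide was read by AlphaScreen. Buffer was PBS pH 7.4 with 0.01% Tween-20. Incubations ran 30 min at room temperature, with 10 ug/mL donor/acceptor beads.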
Sfp PPTase inh: inhibitors of Bacillus subtilis Sfp phosphopantetheinyl transferase; Biochemical Sfp PPTase activity, qHTS; Potency, µM, for the others: largest response in the series, negative = inhibition, hits mostly inhibitors; actives 3.5% (n = 310,000); AID 1490;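 further: the enzyme is Sfp with the accession as filed and its product quenches rhodamine fluorescence; 0% = enzyme reaction without inhibitor and -100% = no enzyme wells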
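Reaction rates are the 30-min fluorescence difference (ex 525, em 598 nm) in wells containing 15 nM Sfp, 5 uM rhodamine-CoA and 12.5 uM BHQ-2-YbbR at pH 7.6 with 10 mM MgCl2.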
Active calls of the source: *; ? = inconclusive; nt = no result given; [ ] = dose if it differs, or a comment. This is a sample that favours compounds with a hit; in the whole collection about 12% have one here. The call rests on the fitted dose curve; in most records, active means well fitted curve in the direction sought with a large enough effect; inconclusive means small, poorly fitted or top-dose-only effect, or another doubt; inactive means no such curve, though single readings can be large; an effect the other way counts as inactive or inconclusive. Potency means the concentration at half of the fitted maximal effect.

SMILES	JMJD2A Tudor	BAZ2B inh	G9a inh	PLK1 PBD block	HP1b binding inh	Sfp PPTase inh
COc1ccc(C2CC(=O)c3c(C)nc(N4CCN(Cc5ccccc5)CC4)nc3C2)cc1OC (stereo unspecified)	?	?	35µM*	-7%	-14%	-20%
Cc1onc(-c2ccccc2)c1C(=O)Nc1sc2c(c1C#N)CCC2	50µM*	?	?	?	?	-83%
CN=c1scc(-c2ccc(Cl)cc2)n1C	-2%	7%	18%[59 µM]	-12%	3%	12%
COc1ccc(CC(=O)NCc2n[nH]c(=S)n2C)cc1	?	0%	45µM*	-1%	32%	-26%
COc1ccc(S(=O)(=O)NCC(=O)O)cc1C(=O)NC1CCCCC1	-7%[57.1 µM]	49%	27%[59 µM]	-17%	43%	0%
CC(=O)N1CCc2cc(C(=O)CN3CCN(c4ccccc4F)CC3)ccc21	-20%	-34%	14µM*	-15%	36%	50µM*
O=C(O)c1ccccc1N=Cc1c(O)n(-c2nccs2)c(=O)c2ccccc12	-22%	-19%	9%[59 µM]	?	-3%	11%
Cc1ccc(-c2ccc(=O)n(CC(=O)N3CCN(c4cccc(C)c4)C(C)C3)n2)cc1 (stereo unspecified)	?	?	6%[12.7 µM]	0%	-7%	-4%
COC(=O)Cn1c(C2CC(=O)N(c3c(C)cccc3C)C2)nc2ccccc21 (stereo unspecified)	-13%	-3%	14µM*	nt	30%	nt
Cc1cc(C)n(CC(=O)Nc2ccccc2)n1	?	7%	5%[0.0925 µM]	21µM*	?	16%
Cc1nc2ncccn2c1-c1csc(Nc2ccc(S(N)(=O)=O)cc2)n1	-15%	-2%	nt	-9%	24%	-20%
Cc1ccc(OCC(=O)NNC(=O)CSC(=S)N2CCCC2)cc1	-16%	-4%	45µM*	-11%	30%	nt
Cc1ccc(/C=C(\C#N)C(=O)Nc2cccc(C)n2)cc1	-8%	-6%	3%	-3%	31%	7%
O=C(NCC(c1ccc(F)cc1)N1CCOCC1)c1cccnc1Sc1ccccc1 (stereo unspecified)	5%	13%	1%	-5%	19%	nt
Cc1cccc(NC(=S)N/N=C2\CC(C)(C)Oc3ccc(O)cc32)c1	?	-12%	19%[59 µM]	12%	-2%	13%
Cn1c(=O)oc2cc(S(=O)(=O)N3CCCC(C(=O)NCCc4ccc(Cl)cc4)C3)ccc21 (stereo unspecified)	1%	2%	1%[59 µM]	nt	44%	nt
NC(=O)c1ccc(SCC(=O)OCC(=O)NCC2CCCCC2)c([N+](=O)[O-])c1	-6%	8%	45µM*	-14%	14%	nt
Cc1ccc(NC2=C(Cl)C(=O)OC2OC(=O)c2ccccc2)c(C)c1 (stereo unspecified)	-15%	nt	?	-7%	17%	50µM*
COc1ccc(N2C(=O)c3cc4ccccc4cc3C2=O)cc1	-21%	-1%	7%	27µM*	17%	9%
Cc1cc(C)c(Cn2c(=O)n(CCC(=O)NCc3ccc4c(c3)OCO4)c(=O)c3ccccc32)c(C)c1	-6%	1%	-5%[59 µM]	nt	20%	nt
COc1ccc(N2CCN(C(CNC(=O)C(=O)NCCCn3ccnc3)c3cccnc3)CC2)cc1 (stereo unspecified)	45µM*	nt	?	-5%	15%	5%
CCOC(=O)N1CCN(S(=O)(=O)c2ccc(C(=O)NNc3nc4c(C)cc(C)cc4s3)cc2)CC1	?	-11%	45µM*	-9%	5%	?
CCc1cc2c(SCC#N)ncnc2s1	?	7%	nt	27µM*	0%	4%
COc1ccc(CNc2cccnc2)c(OC)c1OC	-6%	nt	nt	10%	44%	nt
Cc1ccc(N2C(=O)[C@@H]3[C@H](C2=O)[C@H]2C=CC=NN2[C@@H]3C(=O)Nc2ccc(Cl)cc2)cc1	-8%[57.1 µM]	50µM*	3.2µM*	?	2%	40µM*
SMILES	JMJD2A Tudor	BAZ2B inh	G9a inh	PLK1 PBD block	HP1b binding inh	Sfp PPTase inh
CC1(C(=O)c2ccccc2)C2c3c(ccc4ccccc34)OC(=O)C21C(=O)N1CCOCC1 (stereo unspecified)	-27%	?	79µM*	3%	-11%	5%
COc1ccc(C(=O)N2CCN(C3CCC(c4ccccc4)CC3)CC2)cc1OC (stereo unspecified)	2.8µM*	50µM*	3.2µM*	0%	-49%	-26%
CCCCN1C(=O)c2[nH]nc(-c3ccccc3O)c2C1c1ccc(C(C)(C)C)cc1 (stereo unspecified)	-34%	-19%	19%[59 µM]	nt	50%	nt
CC1=NN(c2ccc([N+](=O)[O-])cc2)C(=O)/C1=C\N(C)C	-22%	?	10µM*	-15%	-4%	7%
COc1cc(/C=N/n2c(-c3cc(C)[nH]n3)n[nH]c2=S)ccc1O	?	-27%	4µM*	-6%	47%	50µM*
O=C(Nc1cccc(-n2cccn2)c1)C1CCCN(Cc2cc3ccccc3[nH]2)C1 (stereo unspecified)	?	71µM*	12%[12.7 µM]	21µM*	-5%	0%
CCCCCCC(=O)Nc1nc(C)c(-c2csc(Nc3ccccc3OC)n2)s1	?	?	5%[59 µM]	-6%	-23%	?
Nc1ccc(Nc2nc3ccccc3[nH]2)cc1	56µM*	45µM*	nt	-12%	?	-3%
CCCCNC(=O)CSc1cc(=O)n(C)c2ccccc12	-11%[11.4 µM]	-3%	-22%[12.7 µM]	27µM*	-13%	5%
Cc1ccc(-c2cc3nc(-c4ccccc4)cc(C(F)(F)F)n3n2)cc1	32%	4%	2%[59 µM]	nt	38%	nt
COc1ccc(C(=O)N2CCC3(CCN(C(=O)Nc4ccccc4)CC3)CC2)cc1	nt	nt	8%[12.7 µM]	nt	nt	13%
NC(=O)NC(=O)COC(=O)c1ccc2noc(-c3ccccc3)c2c1	-5%	-1%	-7%	-2%	31%	-6%
O=c1/c(=C/c2ccco2)sc2n1CN(c1cccc(Br)c1)CN=2	?	?	-40%[12.7 µM]	-6%	?	2%
CCCCCCCC/C=C\CCCCCCCC(=O)N[C@H](CO)Cc1ccc(O)cc1	nt	nt	nt	nt	nt	14%
Cc1ccc(-n2c(Cc3noc4ccccc34)n[nH]c2=S)cc1	?	?	nt	-15%	30%	0%
Cc1nc2c3ccccc3[nH]c(=O)n2n1	-8%	3%	-9%[59 µM]	-7%	25%	-19%
CCN(CC)CCCN1C(=O)C(O)=C(C(=O)c2cc3ccccc3o2)C1c1ccccn1 (stereo unspecified)	1%[11.4 µM]	-26%	?	27µM*	-3%	8%
S=c1[nH]nc(-c2ccc(Cl)cc2)n1Cc1ccccc1	?	-6%	1.4µM*	-30%	6%	-3%
COC(=O)C1=C(C(=O)OC)C2(OC1c1ccccc1C)C(=O)c1ccccc1C2=O (stereo unspecified)	-13%	5%	14µM*	-10%	17%	-29%
O=c1cc(-c2ccccc2)oc2c(O)c(O)ccc12	nt	nt	-113%[2.33 µM]	nt	nt	-91%
